From PubChem BioAssay
An excerpt weighted towards active compounds, which were near 1.6% of everything screened.
Vc quorum ag-1: inducers of Vibrio cholerae quorum light production without autoinducers, primary screen, BH1578 luxS cqsA deficient, single point; actives 0.16% (n = 350,000); V. cholerae BH1578 lux reporter, luminescence, 6 h; activation, % at 18.7 µM; in the data active = activation mostly above about 9.7%, no sharp cut-off
SARS 3CLpro inh: SARS-CoV 3CLpro protease inhibitors, primary screen, biochemical, quenched FRET. recombinant SARS-CoV 3CLpro, quenched FRET peptide cleavage. inhibition, % at 6 µM. actives 0.14% (n = 290,000). AID 1706, 2009; in the data active = inhibition above about 12%
PrPC TRFRET: inhibitors of human cell surface prion protein PrPC, primary screen, cell-based, TR-FRET; TR-FRET read-out; actives 0.43% (n = 370,000); inhibition, % at 13.8 µM; AID 720596, 2013; Major prion protein (Homo sapiens), P04156; in the data active = inhibition above about 24%
PriA SSB inh: inhibitors of Klebsiella pneumoniae PriA binding to SSB C-terminal tail, primary screen, biochemical, AlphaScreen | AlphaScreen SSBct-PriA binding, biotinylated peptide | actives 0.6% (n = 430,000) | inhibition, % at 33 µM | PriA–SSB C-terminal tail interaction (Klebsiella pneumoniae); in the data active = inhibition mostly above about 37%, no sharp cut-off; inactive = mostly below about 20%
PrP 5UTR inh: inhibition of PrP 5' UTR reporter expression; cell-based PrP 5' UTR mRNA reporter, plate reader; inhibition, % (no concentration beside the values); actives 0.35% (n = 340,000); AID 488862, 2010; in the data active = inhibition above about 52%
PfHsp40 rescue: rescue of yeast from PfHsp40 toxicity, primary screen, S. cerevisiae, ATP luminescence; S. cerevisiae expressing PfHsp40, growth rescue; growth rescue, % at 12.5 µM; actives 0.68% (n = 340,000); AID 504582, 2011; in the data active = growth rescue above about 28%, passing the limit was not always enough;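 also: yeast W303a lacking pdr1 and pdr3 grown in galactose medium; growth measured after three days at 30 °C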
Vc quorum ag-2: V. cholerae lux activation without autoinducers – BH1578 luxS cqsA deficient, cherry-pick, plate reader, dose response. activation, % at 50 µM. 620 tested, under 10 active. V. cholerae BH1578 lux reporter, luminescence, 6 h. shares compounds with Vc quorum ag-1. AID 602243, 2012; call rule not given here
HeLa tox: HeLa cell cytotoxicity, dose response, cytotoxicity control, 24 h, dry powder. shares compounds with Vc quorum ag-1. AID 624140, 2012. HeLa viability, CellTiter-Glo ATP luminescence. 25 tested, under 10 active. activity change, negative = cytotoxicity, % at 35 µM;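 active = signal drop with fitted half-maximal concentration at or below twice the highest valid dose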
Of the large screens only hits and unclear results are named; the others gave an inactive call (follow-up assays come after a bar, where shown).

O=C(NCc1ccco1)c1cc2n(n1)C(C(F)(F)F)CC(c1ccc(Cl)c(Cl)c1)N2 (stereo unspecified)	none | Vc quorum ag-2 inactive
O=C(c1cc([N+](=O)[O-])ccc1Cl)N1CCN(c2ccccc2)CC1	none
CCCCOc1ccc(C2C(=C(O)c3ccc4c(c3)OCCO4)C(=O)C(=O)N2CCCN2CCOCC2)cc1 (stereo unspecified)	none (no result: Vc quorum ag-1, SARS 3CLpro inh, PrPC TRFRET, PrP 5UTR inh, PfHsp40 rescue)
CC(=O)c1cccc(NC(=O)CSc2nc(=O)n(CCN3CCOCC3)c3c2CCCC3)c1	none (no result: SARS 3CLpro inh) | Vc quorum ag-2 inactive
COc1ccc2[nH]c(=O)c(CN(C(=O)c3cccnc3)c3ccc(C)cc3)cc2c1	none | Vc quorum ag-2 inactive
Cc1noc(C)c1COc1ccc(C(=O)NCC(c2c(F)cccc2Cl)N(C)C)cc1 (stereo unspecified)	none (no result: SARS 3CLpro inh) | Vc quorum ag-2 inactive
O=C(Nc1cccc(-c2ccc(N3CCOCC3)nn2)c1)c1ccc([N+](=O)[O-])cc1	none (no result: SARS 3CLpro inh) | Vc quorum ag-2 inactive
Cc1ccc(C)c(NC(=O)CN(C)C(=O)CCN2C(=O)c3ccccc3C2=O)c1	Vc quorum ag-1 25 | Vc quorum ag-2 inactive
Cc1ccc(OCCCC(=O)N(C)CC(=O)Nc2ccccc2Cl)cc1	none (no result: SARS 3CLpro inh) | Vc quorum ag-2 inactive
O=C(O)c1[nH]c2ccccc2c1NS(=O)(=O)Cc1ccccc1	none | Vc quorum ag-2 inactive
Cc1nc2cc(NC(=O)c3ccn(C)n3)ccc2s1	none (no result: Vc quorum ag-1, SARS 3CLpro inh, PrPC TRFRET, PrP 5UTR inh, PfHsp40 rescue)
CCCCN(C)CCNC(=O)c1ccc2c(c1)NC(=O)C(N1CCCCC1)S2 (stereo unspecified)	Vc quorum ag-1 17 | Vc quorum ag-2 inactive
O=[N+]([O-])c1ccc(Sc2cccc3cccnc23)cc1	none
CC1Cc2ccccc2N1C(=O)c1ccc(N2CCCCC2)c([N+](=O)[O-])c1 (stereo unspecified)	none
Cc1cc(C)n(-c2nc(CCNC(=O)c3cc(C)oc3C)cs2)n1	none (no result: Vc quorum ag-1, SARS 3CLpro inh, PrPC TRFRET, PrP 5UTR inh, PfHsp40 rescue)
COc1ccccc1NC(=O)CSc1nnc(-c2ccncc2)n1CC1CCCO1 (stereo unspecified)	none
FC(F)(F)c1nnc2sc(-c3cccs3)nn12	Vc quorum ag-1 17 | Vc quorum ag-2 inactive
Cc1ccccc1COC(=O)c1cc([N+](=O)[O-])ccc1N1CCOCC1	none
COc1ccccc1N1CCN(C(=O)c2cc3c(s2)CCC3)CC1	none | Vc quorum ag-2 inactive
COc1cccc(-n2ccnc2SCC(=O)N2CCCc3ccccc32)c1	none
CCCCCn1c(SCC(=O)OCC)nc2cc(C(=O)N3CCC(C(N)=O)CC3)ccc2c1=O	none | Vc quorum ag-2 inactive
COc1ccc(Cl)cc1NC(=O)c1n[nH]c2ccccc12	none (no result: Vc quorum ag-1, SARS 3CLpro inh, PrPC TRFRET, PrP 5UTR inh, PfHsp40 rescue)
O=C(COC(=O)c1ccc(O)cc1)c1ccc2c(c1)OCCO2	none (no result: SARS 3CLpro inh) | Vc quorum ag-2 inactive
CN1CC(=O)N(CC(=O)Nc2ccc3c(c2)CCC3)C1=O	Vc quorum ag-1 36 | Vc quorum ag-2 inactive
CCOc1ccccc1C(=O)NCCCCNC(=O)c1ccccc1OCC	none (no result: SARS 3CLpro inh)
CCc1sc(N(C(=O)Cc2ccccc2)c2ccc(F)cc2)nc1-c1ccccc1	none | Vc quorum ag-2 inactive
Cc1ccc(C)c(Nc2ccc3nonc3c2[N+](=O)[O-])c1	none
O=C(CCNC(=O)c1ccc(Cl)cc1)NCC(c1ccco1)N1CCCCC1 (stereo unspecified)	none (no result: SARS 3CLpro inh) | Vc quorum ag-2 inactive
Cc1cc(C(F)(F)F)c2c(N)c(C(=O)NC3CC3)sc2n1	none | Vc quorum ag-2 inactive
CC1(C)NC(=O)N(CC(O)COc2ccc(-c3ccccc3)cc2)C1=O (stereo unspecified)	none
COc1ccc(C2=C(N)c3ccccc3C2=O)cc1	none (no result: PrPC TRFRET)
CCCN1CCCc2cc(CCNC(=O)C(=O)NCc3ccccc3Cl)ccc21	none (no result: Vc quorum ag-1, SARS 3CLpro inh, PrPC TRFRET, PrP 5UTR inh, PfHsp40 rescue)
Cc1cc(C)nc(SCc2cc(=O)c(OC(=O)c3cc4ccccc4oc3=O)co2)n1	none (no result: Vc quorum ag-1, SARS 3CLpro inh, PrPC TRFRET, PrP 5UTR inh, PfHsp40 rescue)
Brc1ccc(C2=Nn3c(nnc3-c3n[nH]c4c3CCC4)SC2)cc1	Vc quorum ag-1 25 | Vc quorum ag-2 inactive
O=C(Cc1noc2ccccc12)NC1CCC(Oc2ncc(F)cn2)CC1 (stereo unspecified)	none (no result: Vc quorum ag-1, SARS 3CLpro inh, PrPC TRFRET, PrP 5UTR inh, PfHsp40 rescue)
CCCC(=O)NC1CCCc2c1cnn2-c1ccc(C)c(C)c1 (stereo unspecified)	none | Vc quorum ag-2 inactive
Cc1noc(C)c1S(=O)(=O)Nc1ccc2c(c1)C(=O)N([C@H](C)CO)C[C@H](C)[C@@H](CN(C)Cc1ccc(C(=O)O)cc1)O2	none (no result: SARS 3CLpro inh) | Vc quorum ag-2 inactive
Cc1ccn2c(=O)nc(SCC(=O)Nc3ccc(F)cc3F)nc2c1	none (no result: Vc quorum ag-1, SARS 3CLpro inh, PrPC TRFRET, PrP 5UTR inh, PfHsp40 rescue)
COc1cccc(-c2nc(Cn3c(=O)n(CC4CCCO4)c(=O)c4ccccc43)c(C)o2)c1OC (stereo unspecified)	none (no result: Vc quorum ag-1, SARS 3CLpro inh, PrPC TRFRET, PrP 5UTR inh, PfHsp40 rescue)
Cn1nc(C(=O)NCc2ccnc(-c3ccsc3)c2)ccc1=O	none (no result: Vc quorum ag-1, SARS 3CLpro inh, PrPC TRFRET, PrP 5UTR inh, PfHsp40 rescue)
CCSc1nnc(C)c2cnn(-c3ccc(C)c(C)c3)c12	none (no result: Vc quorum ag-1, SARS 3CLpro inh, PrPC TRFRET, PrP 5UTR inh, PfHsp40 rescue)
O=C(CN1C(=O)COc2ccccc21)c1ccc(Cl)cc1	Vc quorum ag-1 17 | Vc quorum ag-2 inactive
CCCc1c(-c2cccc(Cl)c2)ncn1Cc1cccc(-c2ccccc2)c1	none (no result: Vc quorum ag-1, SARS 3CLpro inh, PriA SSB inh, PrP 5UTR inh, PfHsp40 rescue)
NC(=O)C1CCN(c2ccc3cccc(OCc4ccc(Br)cc4)c3n2)CC1	none (no result: Vc quorum ag-1, SARS 3CLpro inh, PrPC TRFRET, PrP 5UTR inh, PfHsp40 rescue)
COc1cc(SC)ccc1C(=O)OCC(=O)NCC(C)C	Vc quorum ag-1 67 | Vc quorum ag-2 inactive
COc1ccc(-c2nc(CCNC(=O)c3ccc(-n4ccnc4C)nn3)cs2)cc1	none (no result: Vc quorum ag-1, SARS 3CLpro inh, PrPC TRFRET, PrP 5UTR inh, PfHsp40 rescue)
CCC(=O)N(C1=C(NC(C)C)C(=O)c2ccccc2C1=O)C(C)C	none
CCn1nnnc1NCc1cccn1C	none | HeLa tox inactive
CCCC(=O)NC(c1ccc(OC)cc1)c1c(O)ccc2ccccc12 (stereo unspecified)	none
c1cnc2c(SSc3cccc4cccnc34)cccc2c1	none (no result: Vc quorum ag-1, SARS 3CLpro inh, PrPC TRFRET, PrP 5UTR inh, PfHsp40 rescue)
